Source: article PMC4336329 (PLoS ONE, 2015)
The whole screen tested about 310,000 compounds, of which about 14,000 (4.5%) showed an effect of 50% or more. The effect is printed as a negative number. For the sample, strong results were picked, then their nearest neighbours and some compounds at random.

molecular target: human ether-à-go-go-related gene (hERG) potassium channel (human, UniProt Q12809); test: primary screen, population patch clamp on CHO cells stably expressing hERG; higher = less effect of the substance
Sequence (Q12809 whole entry, looked up): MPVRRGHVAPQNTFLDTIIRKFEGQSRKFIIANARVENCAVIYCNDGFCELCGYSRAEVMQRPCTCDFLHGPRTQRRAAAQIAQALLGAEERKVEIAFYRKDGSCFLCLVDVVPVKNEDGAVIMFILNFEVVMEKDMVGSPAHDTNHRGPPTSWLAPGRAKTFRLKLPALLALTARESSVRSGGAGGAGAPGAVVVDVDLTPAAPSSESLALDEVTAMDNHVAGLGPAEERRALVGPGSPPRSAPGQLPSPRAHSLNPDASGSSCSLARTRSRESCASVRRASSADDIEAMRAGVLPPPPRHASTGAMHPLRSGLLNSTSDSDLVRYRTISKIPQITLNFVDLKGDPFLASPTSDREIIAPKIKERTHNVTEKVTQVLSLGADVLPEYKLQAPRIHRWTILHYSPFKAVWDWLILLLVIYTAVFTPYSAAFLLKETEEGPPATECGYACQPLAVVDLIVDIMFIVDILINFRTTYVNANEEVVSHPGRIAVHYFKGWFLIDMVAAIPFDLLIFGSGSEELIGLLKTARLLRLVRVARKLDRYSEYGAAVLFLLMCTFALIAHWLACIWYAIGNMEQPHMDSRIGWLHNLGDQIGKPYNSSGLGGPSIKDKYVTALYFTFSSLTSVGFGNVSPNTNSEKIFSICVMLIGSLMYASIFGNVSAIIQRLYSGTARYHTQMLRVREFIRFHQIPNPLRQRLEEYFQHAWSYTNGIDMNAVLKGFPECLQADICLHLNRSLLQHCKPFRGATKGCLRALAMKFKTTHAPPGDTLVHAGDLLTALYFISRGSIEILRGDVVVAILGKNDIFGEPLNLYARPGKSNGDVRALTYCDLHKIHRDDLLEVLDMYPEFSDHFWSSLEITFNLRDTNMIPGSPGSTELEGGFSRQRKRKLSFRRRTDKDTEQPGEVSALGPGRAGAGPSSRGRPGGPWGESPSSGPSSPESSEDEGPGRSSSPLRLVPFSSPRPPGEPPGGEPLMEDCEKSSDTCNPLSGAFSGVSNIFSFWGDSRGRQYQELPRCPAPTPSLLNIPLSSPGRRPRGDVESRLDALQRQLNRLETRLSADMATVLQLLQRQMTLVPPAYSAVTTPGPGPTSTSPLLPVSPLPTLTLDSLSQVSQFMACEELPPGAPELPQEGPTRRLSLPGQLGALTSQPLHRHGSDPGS
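Further: peak tail current of the secondary pulse compared with the same well before compound.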

Row | SMILES | hERG current change (%, negative = inhibition) at 10uM
1 | COc1ccc(OCC(=O)Nc2ccncc2)cc1 | -17.3%
2 | CCc1nc(SCC(=O)NCc2ccco2)c2c(=O)n(C)c(=O)n(C)c2n1 | -0.832%
3 | COc1ccc(OCC(O)CN2CCc3ccccc3C2)cc1.Cl (stereo not drawn) | -33.1%
4 | CN(C)Cc1c(O)ccc2cc(-c3nc4ccccc4n3C)c(=O)oc12 | 10.2%
5 | CCOc1cc(-c2nc3ccccn3c2NCC2CCCO2)ccc1O (stereo not drawn) | -64.7%
6 | COc1ccccc1-n1ccnc(SCC(=O)NCc2ccccc2Cl)c1=O | 8.39%
7 | CC(Cc1ccccc1)NCC(=O)Nc1cc(N(C)C)nc2ccccc12.O=C(O)C(=O)O (stereo not drawn) | -77.1%
8 | O=C1CN(c2nnnn2-c2ccccc2)CCN1 | -6.89%
9 | Cc1cc(C)c(OCC(=O)NCC2COc3ccccc3O2)c(C)c1 (stereo not drawn) | -13.9%
10 | COC(=O)c1[nH]c2ccc(Cl)cc2c1NC(=O)C1CC1 | 17.1%
11 | C/C(=N\Nc1ccccc1Cl)c1ccc(-n2ccnc2)cc1 | -7.1%
12 | CCn1c(-c2cc(-c3ccc(C)cc3)nc3ccccc23)n[nH]c1=S | 11.4%
13 | COc1ccccc1CNC(=O)C/C(C)=N/NC(=O)COc1ccc(C)cc1Br | -63.9%
14 | CCOc1ccc2nc(NC(=O)CSc3nc4cccnc4n3C)sc2c1 | 17.4%
15 | CCOC(=O)c1ccc2c(c1)nc(-c1ccc(F)cc1)c1nccn12 | 5.55%
16 | Cc1onc(-c2ccccc2Cl)c1C(=O)N1CCN(C(=O)c2ccco2)CC1 | -16%
17 | CN1CC(C(=O)c2ccc(Cl)cc2)C(c2ccccc2F)C1 (stereo not drawn) | -46.5%
18 | O=C(N/N=C/c1ccco1)c1ccc(NC(=O)C2CC2)cc1 | 18.2%
19 | COc1ccc(Cl)cc1C(=O)NCCCN1CCOCC1 | 9.16%
20 | O=C(Cc1ccc([N+](=O)[O-])cc1)N1CCCc2ccccc21 | -41.1%
21 | Cl.OC(COc1ccc2c(c1)OCO2)CN1CCN(c2ccccc2)CC1 (stereo not drawn) | -2.44%

Row | SMILES | hERG current change (%, negative = inhibition) at 10uM
22 | CC(=O)c1cccc(N/C=C\c2nnnn2-c2ccc(F)cc2)c1 | 0.338%
23 | Cn1c(=O)n(-c2cccc(Cl)c2)c(=O)n1C | 6.81%
24 | Cl.NS(=O)(=O)c1ccc(CCNCc2ccccc2OCc2ccc(Cl)cc2)cc1 | -73.1%
25 | Cc1nc(N)nc(COc2ccccc2)n1 | 16.6%
26 | CSCC(=O)NC1CCCc2c1cnn2-c1ccc(C)c(C)c1 (stereo not drawn) | -28%
27 | COc1cccc(-c2nc(CS(=O)(=O)CC(=O)NCCc3ccccc3)c(C)o2)c1 | 0.232%
28 | Cc1ccc(OCc2ccc(C(=O)N3CCOCC3)cc2)cc1C | -12.7%
29 | COc1ccccc1N1CCN(CC(O)COc2ccc3c(c2)OCO3)CC1.Cl (stereo not drawn) | -33.7%
30 | COc1cc(OC)c(OC)cc1CN1CCN(Cc2cccc(F)c2)CC1.O=C(O)C(=O)O | 10.2%
31 | Cc1ccccc1CC1(CO)CCCN(C(=O)c2cc(Cl)ccc2F)C1 (stereo not drawn) | -16.5%
32 | NC(=O)c1ccc[n+](CC(=O)OCCC23CC4CC(CC(C4)C2)C3)c1.[Cl-] | 11.8%
33 | CC(NS(=O)(=O)c1ccc(Cl)cc1)C(=O)Nc1ccc2c(c1)OCCO2 (stereo not drawn) | -19.4%
34 | O=C(Nc1ccc(-c2cccc(F)c2)cc1)C1CCCN(Cc2ccccn2)C1 (stereo not drawn) | -42.3%
35 | COc1ccc(N2CCN(C(=O)c3ccccc3Br)CC2)c([N+](=O)[O-])c1 | -65.5%
36 | CCOc1cc(C=O)cc(Br)c1OCC(=O)NCCc1ccccc1 | -81.7%
37 | CC(=O)c1c2c3c(cccc3n(C)c1=O)C(=O)c1ccccc1-2 | -1.1%
38 | COc1cc(CNCCN(C)C)c(Br)cc1OCC(=O)NCc1ccccc1 | -29.2%
39 | Cc1ccc(OCCn2c(NC(=O)c3ccco3)nc3ccccc32)cc1 | -5.24%
40 | C=CCCC(=O)Nc1nc(C)c(-c2csc(Nc3ccccc3OC)n2)s1 | 3.6%
41 | COc1ccc(C(=O)N2CCN(Cc3ccccc3)CC2)cc1[N+](=O)[O-] | -52%
42 | NC(N)=N/N=C/c1ccc(OS(=O)(=O)c2ccccc2)cc1 | -55.6%

Row | SMILES | hERG current change (%, negative = inhibition) at 10uM
43 | CC1(C)CC(NC(=O)COc2cc3oc(=O)c4c(c3cc2Cl)CCC4)CC(C)(C)N1 | 11.2%
44 | COc1cccc2c1Oc1ncccc1N(C(=O)CCC(=O)NCc1cccc(C)c1)C2 | -23.5%
45 | CC(C)c1ccc(NC(=S)NC2CCN(Cc3ccccc3)CC2)cc1 | -17.4%
46 | Cc1nc2sccn2c(=O)c1S(=O)(=O)NCc1ccccc1 | -2.53%
47 | COC(=O)c1ccc(NC(=O)c2ccccc2N(C)S(=O)(=O)c2ccccc2)cc1 | 16.3%
48 | CCCCNC(=O)c1nn2cc(Br)cnc2c1Br | -62.3%
49 | CCCCNC(=O)CSc1nc2cc3c(cc2c(=O)n1CCCN(CC)CC)OCO3 | -62.6%
50 | O=C(COC(=O)c1cccc2ccccc12)NCCCc1ccccc1 | 0.562%
51 | Cn1c(CC(=O)Nc2ccccc2Cl)nnc1SCC(=O)NC1=NCCS1 | 14.7%
52 | Cl.O=[N+]([O-])c1ccccc1/C=N/NC1=NCCCCC1 | -39.3%
53 | Cc1[nH]c2ccccc2c1/C=N/NC(N)=S | 2.1%
54 | CCN(CC)S(=O)(=O)c1ccc(S(=O)(=O)N2CCN(C(=O)c3ccco3)CC2)cc1 | 4.56%
55 | COc1cccc(CNc2ncnc3cc(OC)c(OC)cc23)c1 | -11.6%
56 | Cn1c(=O)[nH]c(=O)c2c1ncn2CCCc1ccccc1 | 1.26%
57 | O=C(Nc1ccc(Br)cc1)N1CCc2ccccc2C1 | 2.91%
58 | CCCNc1c(NS(=O)(=O)c2c(F)c(F)c(F)c(F)c2F)c(=O)oc2ccccc12 | -7.27%
59 | Cc1ccc(NC(=O)c2cc([N+](=O)[O-])ccc2NCc2cccnc2)cc1Cl | -41.7%
60 | CCCNC(=O)NC(=O)COC(=O)c1cccc(NS(=O)(=O)c2ccc(F)c(F)c2)c1 | -12%
61 | COc1ccc(CCNC(=O)C23CN(Cc4ccccc4)CC2C(c2cccc([N+](=O)[O-])c2)=NO3)cc1 (stereo not drawn) | -7.39%
62 | COc1ccc2[nH]c(C(=O)N3CCC(n4nccc4NC(=O)C4CC4)CC3)c(C)c2c1 | -30.4%
63 | N=c1c(C(=O)NCC2CCCO2)cc2c(=O)n3ccccc3nc2n1Cc1ccccc1 (stereo not drawn) | -75.3%

Row | SMILES | hERG current change (%, negative = inhibition) at 10uM
64 | CCOC(=O)C1(Cc2ccccc2)CCN(Cc2ccc3cc(NC(C)=O)ccc3n2)CC1 | -68.7%
65 | OCCCc1nc2n(n1)C(c1ccccc1)C=C(c1ccc(F)cc1)N2 (stereo not drawn) | -12.8%
66 | Cc1ccc(CN(C)CC(=O)Nc2cccc([N+](=O)[O-])c2)o1 | -58.4%
67 | CC1Cc2ccccc2N1C(=S)NC(=O)c1ccc(Cl)cc1Cl (stereo not drawn) | 4.89%
68 | COc1ccc(C(=O)N2CCC(C(=O)c3c(C)cc(C)cc3C)CC2)cc1 | -55.3%
69 | COC(=O)CSc1nnc(-c2ccco2)n1Cc1ccco1 | -26.8%
70 | O=C(CSc1nnc(CNC(=O)c2ccccc2F)o1)NC1CCCC1 | 10.7%
71 | N#Cc1ccc(COC(=O)CC(NC(N)=O)c2ccc(Cl)cc2)cc1 (stereo not drawn) | -59.9%
72 | Br.Cc1ccc(C)c(C(=O)Cn2c(NCCO)nc3ccccc32)c1 | 6.12%
73 | O=C(CN(C(=O)c1csnn1)c1ccc(F)cc1)NCCc1ccccc1 | 7.95%
74 | Cc1ccc(NC(=O)COC(=O)COc2ccc3ccc(=O)oc3c2)cc1[N+](=O)[O-] | 3.51%
75 | O=S(=O)(Nc1nc2c(s1)CCCC2)c1ccc(F)cc1 | -21.1%
76 | COc1ccc(C(=O)NC(=S)NCc2cccnc2)cc1Br | -23.9%
77 | CCc1ccc(NC(=O)NCC2CCN(c3ccc(OC)cc3)C2)cc1 (stereo not drawn) | -6.79%
78 | COc1cccc(NC(=O)N2CCC(N3CCCCC3)CC2)c1 | -7.99%
79 | O=C(Cn1cnc([N+](=O)[O-])c1)NCc1ccc(F)cc1 | 7.86%
80 | CCOC(=O)c1c(NC(=O)c2cccs2)sc(C(=O)N(C)C)c1C | -10.9%
81 | CCCCCCC(O)(CCN1CCCCC1)c1ccccc1.Cl (stereo not drawn) | -70.3%
82 | CC(C)(C)NC(=O)CN1CCC(NC(=O)C23CC4CC(CC(C4)C2)C3)CC1 | 28.1%
83 | O=C(NC(=S)NCCN1CCOCC1)c1ccc(F)cc1 | -4.01%
84 | COc1ccc(-n2c(C)c([N+](=O)[O-])c3ccc(O)c(CN(C)C)c32)cc1 | -57.6%
